The text below walks through data of PubChem BioAssay AID720704 (The Scripps Research Institute Molecular Screening Center, 2013).

As usually defined, the inhibition is the change of the read-out against control, counted positive when it falls.

The structures appear in SMILES notation. Where “and” joins values, the source holds several entries; their conditions need not be identical. Equal values may be shown once. Among all 370,000 compounds or so, about 660 (0.18%) were called active. Shown is part of a subset that was picked to be rich in actives. A number with no mark means an inactive call. Rule as the data show it: active = inhibition above about 11%; inactive = the rest.

1-phosphatidylinositol 4,5-bisphosphate phosphodiesterase beta-3 (Homo sapiens), sequence (Q01970 whole entry, looked up): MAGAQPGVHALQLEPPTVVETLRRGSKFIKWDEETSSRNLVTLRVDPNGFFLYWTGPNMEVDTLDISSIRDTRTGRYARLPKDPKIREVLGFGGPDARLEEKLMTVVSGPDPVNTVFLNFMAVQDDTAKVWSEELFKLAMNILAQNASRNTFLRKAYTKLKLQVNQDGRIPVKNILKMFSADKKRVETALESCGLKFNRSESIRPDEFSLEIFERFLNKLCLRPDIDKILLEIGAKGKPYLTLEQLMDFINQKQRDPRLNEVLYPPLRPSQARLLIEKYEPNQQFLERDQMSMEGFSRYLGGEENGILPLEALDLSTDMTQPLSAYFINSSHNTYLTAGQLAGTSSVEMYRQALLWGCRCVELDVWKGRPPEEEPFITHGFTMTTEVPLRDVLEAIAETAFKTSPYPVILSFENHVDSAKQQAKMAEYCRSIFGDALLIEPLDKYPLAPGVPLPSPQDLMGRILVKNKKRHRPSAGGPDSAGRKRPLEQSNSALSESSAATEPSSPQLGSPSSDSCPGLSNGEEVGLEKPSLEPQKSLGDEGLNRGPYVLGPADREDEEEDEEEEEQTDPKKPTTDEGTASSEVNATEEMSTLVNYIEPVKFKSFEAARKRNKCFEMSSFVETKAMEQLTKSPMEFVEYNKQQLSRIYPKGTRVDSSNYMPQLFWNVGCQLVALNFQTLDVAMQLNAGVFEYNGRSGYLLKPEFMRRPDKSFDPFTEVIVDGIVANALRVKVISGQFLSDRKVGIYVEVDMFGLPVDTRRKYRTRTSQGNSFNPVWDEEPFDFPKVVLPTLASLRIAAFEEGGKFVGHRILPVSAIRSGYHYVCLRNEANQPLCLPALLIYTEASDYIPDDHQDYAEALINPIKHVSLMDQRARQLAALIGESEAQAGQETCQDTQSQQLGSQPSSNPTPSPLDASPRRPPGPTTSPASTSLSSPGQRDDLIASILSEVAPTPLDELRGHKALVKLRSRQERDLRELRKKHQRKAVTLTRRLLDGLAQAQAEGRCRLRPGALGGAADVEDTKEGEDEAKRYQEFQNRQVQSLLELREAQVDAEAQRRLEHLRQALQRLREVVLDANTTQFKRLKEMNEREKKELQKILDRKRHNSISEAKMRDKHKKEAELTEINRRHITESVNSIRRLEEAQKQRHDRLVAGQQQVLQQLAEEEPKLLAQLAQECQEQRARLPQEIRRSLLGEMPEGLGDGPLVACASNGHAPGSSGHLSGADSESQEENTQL

This experiment concerns the target 1-phosphatidylinositol 4,5-bisphosphate phosphodiesterase beta-3 (Homo sapiens) (UniProt Q01970). Description: phospholipase C beta3 enzyme inhibition – biochemical, fluorescence, primary screen (AID 720704).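 Also: 0% = median of compound wells on plate and 100% = full blocker control.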 The settings on record: Purified PLC-beta3, fluorogenic substrate, at 12.2 µM, hits give high values.
In the case of `COc1cc(OC)c(C(=O)N2CCCC2)cc1OC`, the inhibition is -8.68%.
Then `COc1ccccc1CCNC(=O)C1CCN(c2nc(C)cc(C)n2)CC1`, with 1.47%.
Then `Cc1cc(C(=O)N2CCC(C(=O)O)CC2)c(C(F)(F)F)o1`, with -3.87%.
With `CN1CCN(C(=O)Cn2c(C(F)(F)F)nc3ccccc32)CC1` the figure was 5.24%.
In the case of `CCCNC(=O)NC(=O)COC(=O)CC(NC(N)=O)c1ccc(Cl)cc1` (centres undefined), the inhibition was 0.66%.
Then `O=C(CSc1ncn[nH]1)Nc1nc2c(F)c(F)c(F)cc2s1`, with -3.83%; and `O=C(COc1ccc(S(=O)(=O)N2CCCC2)cc1[N+](=O)[O-])N1CCCCC1`, with 6.09%.
Then `CC(=O)N1c2ccc(S(=O)(=O)N3CCCC(C(=O)NCc4ccc(Cl)cc4)C3)cc2CC1C` (centres undefined), with -2.78%.
With `CN(C(=O)c1cccc(NC(=O)Cc2ccc([N+](=O)[O-])cc2)c1)C1CCC1` the figure was 1.28%; with `O=C(NCCSc1ncc(-c2ccccc2)[nH]1)c1ccco1`, -6.81%; with `CC(C)C(=O)N1CCN(CCN=CC2=C(O)CC(c3ccco3)CC2=O)CC1` (centres undefined), -7.32% and -15%.
Regarding `CCC(C(=O)NCCC(C)C)N(Cc1ccccc1Cl)C(=O)c1snc(C(N)=O)c1N` (centres undefined), the inhibition is -123%.
Turning to `Cc1ccc(S(=O)(=O)N(CC(O)CN2CCCCC2)c2cccc([N+](=O)[O-])c2)cc1` (centres undefined), the inhibition is -3.53%.
As to `COc1ccc(CC(NC(C)=O)C(=O)NC2CCN(C(=O)c3ccc(OC)c(OC)c3)CC2)cc1OC` (centres undefined), the inhibition was 2.51%.
Then `Cc1ccc(-c2nc(CS(=O)(=O)CC(=O)NCc3ccc4c(c3)OCO4)c(C)o2)cc1`, with -6.63%; and `Cc1ccc2nsnc2c1S(=O)(=O)N1CCCC1C(=O)O` (centres undefined), with 5.41%.
As to `Cc1ccc(/C=N/NC(=O)CSc2nc3ccccc3o2)cc1`, the inhibition was 11.3% (active).
Then `O=C(c1ccc(OC2CCN(C/C=C/c3ccc(F)cc3)CC2)cc1)N1CCCCC1`, with -10.6%; and `OCC1OC(n2cnc3c(N4CCCC4)ncnc32)C(O)C1O` (centres undefined), with -4.64%.
Then `O=C(CN(CC1CCCO1)C(=O)CNS(=O)(=O)c1ccc(F)cc1)NCc1ccco1` (centres undefined), with 1.51%; and `CCNC(=S)N1CCC(c2nc3cc(C)c(C)cc3[nH]2)CC1`, with 0.08%; and `O=C(NC1CCCC1)C1CC(=O)N(c2ccc(F)cc2)C1` (centres undefined), with 1.14%.
Then `Cc1cc(NS(=O)(=O)c2ccc(NC(=O)CSc3nnc(SCc4ccc(F)cc4)s3)cc2)nc(C)n1`, with -3.29%; and `COCCNc1ccc(-c2n[nH]c(=O)c3ccccc23)cc1[N+](=O)[O-]`, with -3.71%.
Regarding `COc1cccc(NC(=O)C(Sc2nc3ccccc3c(=O)n2CC(C)C)c2ccccc2)c1` (centres undefined), the inhibition was 0.44%.
With `CC(C)(C)OC(=O)Nc1ccc([C@@H](NC(=O)OC(C)(C)C)C(=O)OC(C)(C)C)cc1` the figure was 6.19%.
Then `Cc1cc(C(=O)OC(C)C(=O)Nc2cccc(S(=O)(=O)N3CCOCC3)c2)c(C)o1` (centres undefined), with 2.02%; and `CCc1cc2c(=O)c(-c3ccon3)c(N)oc2cc1OC`, with -1.51%.
As to `Cc1ccc(C)c(NC(=O)C2CCCN2C(=O)OC(C)(C)C)c1` (centres undefined), the inhibition is 5.04%.
Consider `O=C(NC1CCCCN(Cc2ccc(Cl)cc2)C1=O)c1ccc(Br)cc1` (centres undefined), for which the inhibition is -4.01%.
Then `CCN(C(=O)COc1cccnc1[N+](=O)[O-])C1CCS(=O)(=O)C1` (centres undefined), with 3.82%.
Regarding `CCOc1c(Br)cc(/C=C2\C(=O)N(CCC#N)N=C2C)cc1OC`, the inhibition was 13.5% (active).
In the case of `CCOC(=O)c1cccc(NC(=O)CCc2nnc3ccc(N4CCOCC4)nn23)c1`, the inhibition was -10.3%.
On to `O=C(CN1CCN(C(=O)C2CCCO2)CC1)Nc1c(Cl)cccc1Cl` (centres undefined), for which the inhibition is -2.62%.
With `CC1(C(=O)NCc2ccco2)Cc2c(-c3ccc4c(c3)OCO4)ccnc2O1` (centres undefined) the figure was -9.86%; with `CC1=CC(=O)C=CC1(C)C(Cl)(Cl)Cl` (centres undefined), 0.48%.
With `CC(=O)NC(Cc1ccc(F)c(F)c1)C(=O)NC1CCN(C(=O)c2ccc(C)cc2)CC1` (centres undefined) the figure was -5.45%; with `C=CC[C@@H](CC(=O)N[C@@H](CO)Cc1ccccc1)C(=O)NCCOC(=O)[C@@H](CC=C)CC(=O)OC(C)(C)C`, 2.47%; with `Cc1cc2c(cc1C)NC(c1ccccn1)C1=C(CC(C)(C)CC1=O)N2` (centres undefined), -15%.
As for `CSCCC(NC(=O)COc1ccccc1)C(=O)N1CCN(c2cccc(C(F)(F)F)c2)CC1` (centres undefined), the inhibition is -10.1%.
Then `C=CC[C@@H](CC(=O)NCCO)C(=O)N[C@H](C)COC(=O)[C@@H](CC=C)CC(=O)OC(C)(C)C`, with 12.3% (active); and `CCN1CCN(c2c(Cl)cccc2NC(=O)c2ccc(Br)o2)CC1`, with 1.67%.
Then `O=C(C1CCCO1)N1CCN(C(=S)Nc2cccc(Cl)c2)CC1` (centres undefined), with 12.1% (active); and `Cc1cc(Cl)ccc1OCCCC(=O)Nc1cccc(-n2cnnn2)c1`, with -7.06%.
As for `O=C(C1CCCO1)N1CCN(C(=S)NC2CC2)CC1` (centres undefined), the inhibition was -1.16%.
With `COc1ccc(NC(=O)C[C@H]2C(=O)N(CCc3ccccc3)C[C@@H]2C)cc1`, the inhibition was 4.39%.
With `COC(=O)c1ccccc1-n1cc(COC(=O)NCCc2ccccc2)nn1` the figure was -1.19%; with `CCOc1ccccc1C1CC(c2cccc(NS(C)(=O)=O)c2)=NN1C(=O)c1ccccc1` (centres undefined), 13.2% (active).
Then `COc1ccc(C(=O)O)cc1S(=O)(=O)NCc1cccnc1`, with -3.06%.
With `Cc1nc2nc(COc3ccccc3)[nH]n2c(=O)c1C` the figure was 2.74%.
Take `Cc1cc(C)c2nc(SCC(=O)N(C)C3CCS(=O)(=O)C3)cc(C)c2c1` (centres undefined): the inhibition was 2.26%.
Then `CO/N=C(/CS(=O)(=O)c1ccc(Br)cc1)c1ccc(OC)cc1`, with 0.43%; and `CC1=C(C(=O)N2CCOCC2)CC(CC(=O)NCc2cccc3ccccc23)C(=O)N1CCC1=CCCCC1` (centres undefined), with 3.78%.
Then `O=C(Nc1ccccc1C(F)(F)F)N1CCCC1c1cccnc1` (centres undefined), with -8.96%.
Then `CCOCCCNC(=O)C1(O)c2cc(Br)ccc2NC(=O)N1c1ccc(C)c(C)c1` (centres undefined), with 0.25%; and `O=S(=O)(O)c1cc2onnc2c2ccccc12`, with -11.7%; and `Nn1c(SCC(=O)N2c3ccccc3Sc3ccccc32)nnc1-c1n[nH]c2c1CCC2`, with -2.4%.
With `Oc1oc(-c2ccccc2Br)nc1/C=N/c1ccccn1`, the inhibition is -19.8%.
Then `O=C1CCC(C(=O)N2CCC(O)(c3ccccc3)CC2)CN1CCc1ccccc1` (centres undefined), with -8.61%; and `CCSc1sc(CC)cc1C=O`, with -0.46%; and `O=C1NC2(CCCCC2)N=C1c1ccccc1`, with 10%.
Then `Cc1ccc(C)c(NC(=O)c2ccc(OC(=O)c3ccco3)cc2)c1`, with -2.18%.
`O=C(NCc1ccccc1Cl)C(=O)NCC1CCCN1S(=O)(=O)c1cccs1` (centres undefined): the inhibition was -11.5%.
As to `COc1cc(OC)cc(C(=O)OCC(=O)Nc2sccc2C(N)=O)c1`, the inhibition was -6.31%.
With `O=C1CCN(Cc2ccccc2)CCN1[C@H](CSc1ccccc1)c1ccccc1` the figure was -6.78%; with `O=C(c1ccccc1Cl)N(Cc1ccccc1F)N1C(=O)CCCC1=O`, -3.35%.
As to `COc1ccc(Br)cc1CN(C)C(=O)C1CC(=O)N(C2CCCC2)C1` (centres undefined), the inhibition was -3.09%.
With `CCCc1nc2ccccc2n1C(C)C(=O)NC(C)(C)C` (centres undefined) the figure was 1.17%.
On to `Cc1cc(C)c(NC(=O)CSc2nc3ccncc3[nH]2)c(C)c1`, for which the inhibition is -1.6%.
As for `COc1ccc(OC)c(NC(=O)CSc2nc3cccnc3n2C)c1`, the inhibition is 6.47%.
With `Cc1nnc(SC(C)C(=O)Nc2ccc(S(=O)(=O)NC3CCCCC3)cc2)s1` (centres undefined) the figure was 4.91%.
With `CC(C)Cn1c(SCC(=O)Nc2ccc(Cl)cc2F)nc(O)cc1=O` the figure was -1.44%; with `C=CCN1[C@H](CC(C)C)COc2cccc(N3CCCC3)c2S1(=O)=O`, -10.8%; with `CCn1cc(C(=O)NCCC(=O)NCCO)c(=O)c2cc3c(cc21)OCO3`, -11.8%.
With `CN(C(=O)c1cccc(NC(=O)Cc2cccc(NC(=O)C3CCCN(C(=O)C4CC4)C3)c2)c1)C1CCC1` (centres undefined) the figure was 1.11%; with `Cc1cc2nc(SCCN3CCOCC3)[nH]c2cc1C`, 10.8% (active).
Take `Cn1c(SCC(=O)Nc2cccc(O)c2)nnc1-c1ccc(S(=O)(=O)N2CCOCC2)cc1`: the inhibition is 1.37%.
With `O=CN1CCN(C(=O)c2ccc3c(c2)OCO3)CC1` the figure was -2.96%; with `CCOC(=O)c1cc2ccccc2n1CC(=O)c1ccccc1`, -2.72%.
Then `CC(C)CCN(C(=O)c1csnn1)C(C(=O)NC1CCCC1)c1ccccc1` (centres undefined), with -3.64%.
In the case of `CC(=O)C12CC(C)=C(C)CC1CC1C3CCC4=CC(=O)CCC4(C)C3CCC12C` (centres undefined), the inhibition was 16.1% (active).
In the case of `Cc1cc(NC(=O)[C@H](C)NC(=O)c2ccco2)ccc1Br`, the inhibition is -1.12%.
With `Cn1ncc2c(NNC(=O)Cc3cccc4ccccc34)ncnc21` the figure was 1.27%; with `Cc1cccc(OCc2nnc(SCc3nc4cc(C(F)(F)F)ccc4c(=O)[nH]3)o2)c1`, -14.6%; with `CCC1CCCCN1C(=O)CSc1nc2c(c(=O)n(C)c(=O)n2C)n1C` (centres undefined), -1.77%.
With `CO[C@@H]1CN(C)C(=O)c2cc(NC(=O)Nc3cc(F)ccc3F)ccc2OC[C@H](C)N(C(=O)c2ccccn2)C[C@@H]1C` the figure was -2.49%; with `O=C(NCc1ccco1)c1nn2cccnc2c1Cl`, -10.8%.
With `O=C1NCC(Nc2ccccc2)C(=O)N1` (centres undefined) the figure was 1.2%; with `CCOC(=O)/C=C/CN(C(=O)OC(C)(C)C)S(=O)(=O)N1CC=CC1`, 5.79%.
